WT yeast gro inh: growth inhibition of WT yeast, mitochondrial fusion screen; mitochondrial fusion phenotypic screen, WT strain; actives 2.1% (n = 190,000); inhibition, % at 10 µM; in the data active = inhibition above about 58%; tested in S. cerevisiae
Lmaj promast: inhibitors of Leishmania major promastigote growth; Leishmania major promastigotes, resazurin fluorescence viability; inhibition, % at 10 µM; actives 9% (n = 200,000); AID 1063; in the data active = inhibition above about 50%;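 note: promastigotes grown with compound for 44 hours at 28 °C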
Insulin prom inh: TRM-6 insulin promoter activity inhibition; actives 0.9% (n = 130,000); inhibition, % at 2 µM; TRM-6 cells (human fetal islet line), insulin promoter-eGFP reporter, imaging; reporter expression induced with tamoxifen; AID 1273;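 active = inhibition above the mean plus 3 SD, with well images judged a real hit on visual review, cut at about 60% in these data, passing the limit was not always enough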
ROMK mod: human ROMK K+ channel modulation, primary screen; P48048; Tet-inducible ROMK, thallium flux fluorescence; actives lie on both sides; B-score at 10 µM; actives 2% (n = 130,000); AID 1918;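 active = signal ratio slope over the read window, or its plate-corrected B-score, at least 3 SD from the plate mean, either direction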;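 note: B-score of the F/F0 ratio slope over 7 to 12 s after thallium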
Insulin prom up: MIN6 insulin promoter up-regulation. MIN6 insulin promoter-GFP reporter, high-content imaging; stronger effect = higher value. z-score at 5 µM. actives 0.3% (n = 190,000);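 active = z-score above 3 at 5 µM with at least 500 cells counted in the well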
KCC2 mod: modulates chloride dependent transport by human KCC2; Q9H2X9; KCC2 cells, thallium flux FluoZin-2 fluorescence; B-score of Tl+ flux slope (higher = more flux/activation; lower = inhibition) at 10 µM; actives 2.2% (n = 190,000); AID 1456;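 active = thallium flux slope and its plate-corrected score both differing from the plate sample mean at a set confidence after two filtering rounds, in either direction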;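 note: slope of fluorescence scaled to starting intensity during 10 to 20 s after thallium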
* marks the source's active call; other numbers are inactive results; ? = inconclusive; / = no result shown. Most compounds without a hit are left out; they make up all but 12% or so of the library.

SMILES	WT yeast gro inh	Lmaj promast	Insulin prom inh	ROMK mod	Insulin prom up	KCC2 mod
CCN(CC)S(=O)(=O)N1CCC(C(=O)NCCN2CCOCC2)CC1	-16.4	-10.1	/	-1.08	0.01	0.0121
COc1cccc(/C=N/NC(N)=S)c1OCc1cccc(Cl)c1	-7.8	69.9*	-52.9	0.591	0.24	1.28
COc1cccc(/C=N/NC(=S)Nc2cccc(C(=O)O)c2)c1	-9.9	-6.2	65.0	0.408	-0.44	0.504
COCCCNC(=O)/C=C/c1ccc(Cl)cc1Cl	2.2	-2.1	3.3	/	-0.16	/
COc1ccc(Cl)cc1C(Nc1cccnc1)c1ccc2cccnc2c1O (centres undefined)	7.2	61.9*	/	-0.364	-0.1	2.05
CC(=O)c1cccc(NS(=O)(=O)c2ccc(N/C=C/C(=O)c3ccc(F)cc3)cc2)c1	-3.3	16.3	-222.2	/	?	0.0376
Cc1ccc(CC(NC(=O)c2ccccc2)C(=O)NC(C)C(=O)O)cc1 (centres undefined)	23.3	84.0*	14.3	-0.000524	-0.37	-0.144
CC1CCN(C(=O)C2CCN(CCCc3ccccc3)CC2)CC1	8.2	53.0*	28.1	/	-2.81	0.383
Cc1ccc(C(=O)CC(=O)c2cccc(F)c2)c(O)c1	69.3*	97.3*	5.4	-0.203	/	21.8*
NS(=O)(=O)c1ccc(NC(=O)Nc2ccc(Cl)cc2)cc1	8.5	-6.0	/	-0.0593	0.26	1.67
Cc1cc(S(=O)(=O)NCc2ccccc2)ccc1OCC(=O)Nc1cccc([N+](=O)[O-])c1	8.2	98.8*	-71.4	/	0.8	0.692
COc1ccc(C(=O)Nc2cc(C(C)=O)c(C)oc2=O)cc1	-17.5	-0.5	/	0.901	0.07	0.783
Cc1nc2c3ccccc3nc(NNC(=O)CCC(=O)NC3CCCC3)n2n1	8.9	5.9	-36.4	0.242	/	0.153
O=C(NCCCn1ccnc1)C(Cc1ccccc1)N1C(=O)c2ccccc2C1=O (centres undefined)	58.4*	-3.8	/	-0.264	1.23	0.0267
CC1=NOC(=O)/C1=C/c1ccc(-c2ccc(Cl)cc2)o1	75.2*	99.8*	10.0	-2.72*	/	/
O=C(N/N=C/C(Br)=C\c1ccccc1)c1n[nH]c2c1CCC2	39.9	53.8*	-38.9	2.87	?	-2.2
Cc1ccccc1OCc1nnc(SCc2cc(=O)[nH]c3ccccc23)n1-c1ccccc1	-18.8	75.0*	-10.8	-2.68	-0.17	-2.12
COc1ccc(CCNC(=O)CCNC(=O)c2ccc(Br)cc2)cc1OC	-0.7	-2.2	/	/	1.33	1.74
COc1cccc(OCc2nnc(SC)n2C)c1	-2.7	-1.6	/	/	1.71	0.367
Cc1nnc(-c2ccc(Cl)cc2)nc1NCCN(C)C	11.0	14.8	/	-0.184	-0.7	0.028
CCNC(=S)NNC(=O)c1ccc(OC)cc1	-4.6	-2.8	/	0.596	0.36	1.38
COc1ccccc1CCNC(=O)c1cc(-c2ccncc2)nc2ccc(Br)cc12	-8.4	13.2	/	-1.77	-0.36	0.11
Cn1c(=O)c(=O)n(C)c2cc(S(=O)(=O)N3CCN(C4CCCCC4)CC3)ccc21	-16.3	-2.2	/	/	1.17	0.465
O=C(CNC(=O)c1ccc(Cl)cc1)NCC(F)(F)F	-5.2	55.1*	5.4	1.01	-0.26	-0.314
Cc1ccc(-n2c(=O)c3ccccc3n(CC(=O)NCc3ccco3)c2=O)cc1	-15.4	-7.5	73.0*	-0.495	-0.95	-0.562
SMILES	WT yeast gro inh	Lmaj promast	Insulin prom inh	ROMK mod	Insulin prom up	KCC2 mod
O=C(NCCCN1CCOCC1)c1ccc(CS(=O)(=O)c2ccc(Br)cc2)o1	7.7	-1.9	/	/	-1.5	-0.412
COc1cccc(/C=N\n2c(C)nnc2C)c1OC	-7.7	-3.0	/	/	-0.17	/
C=CCNCC#CCOc1ccc(OC)cc1	3.5	98.9*	25.0	0.776	-0.87	-0.0233
CCC(=O)c1ccc(N2CCN(C(=O)COc3ccc(F)cc3)CC2)c(F)c1	13.2	7.6	/	-1.85	-0.75	/
O=c1c2ccccc2[nH]c(=S)n1CCN1CCCC1	2.9	-2.4	-83.3	-0.575	0.18	0.605
O=C1CCN(C(=O)Nc2ccccc2Cl)N1	-1.8	-3.9	-32.4	/	0.47	0.118
CC(C)(C)OC(=O)COc1cc(OCC(=O)OC(C)(C)C)c2c(=O)cc(-c3ccccc3)oc2c1	-21.1	50.3*	-43.3	/	0.39	-0.902
CCOC(=O)CC1C(=O)NCCN1S(=O)(=O)c1ccc(Cl)cc1Cl (centres undefined)	11.6	-5.0	30.0	/	3.29*	-0.489
CC1CCN(c2nc(-c3ccncc3)nc3ccccc23)CC1	-63.8	98.9*	/	0.0543	-2.49	-1.88
CCOC(=O)C1CCCN(Cc2cc(OC)c(O)c(OC)c2)C1 (centres undefined)	-16.9	-6.6	/	/	-0.02	-0.112
COc1ccc(CCNC(=O)C(C(=O)c2ccccc2)n2ccccc2=O)cc1OC (centres undefined)	-7.8	-6.6	/	/	1.16	0.0586
O=C(N/C(=C/c1cccs1)C(=O)N1CCOCC1)c1ccccc1	-5.7	-4.8	-7.1	-0.42	0.12	0.565
COc1cccc(N2CC(C(=O)Nc3nnc(SCC(=O)Nc4cc(C)on4)s3)CC2=O)c1 (centres undefined)	-4.5	-4.7	/	0.237	-0.9	0.82
COC(=O)CNC(c1ccccc1)c1cc(Br)ccc1NS(=O)(=O)c1ccccc1 (centres undefined)	-5.0	22.3	/	-0.299	-0.33	-1.21
O=C(Nc1ccccc1Cc1ccccc1)c1ccccc1NS(=O)(=O)c1ccc(Cl)s1	76.0*	-1.7	30.8	-3.55*	-1.04	-3.54*
Cc1csc(N(C(=O)CCNC(=O)c2ccc([N+](=O)[O-])cc2)c2ccccc2)n1	-16.4	63.6*	11.1	/	0.66	1.85
Nc1nc(-c2cccc(Br)c2)cs1	71.1*	-8.3	/	0.877	/	-0.333
CCCc1nc2ccccc2c(C(=O)OCC(=O)Nc2cccc(S(=O)(=O)N3CCOCC3)c2)c1CC	-13.1	23.2	-20.9	/	-0.25	-0.126
CCN(CC)S(=O)(=O)c1ccc(OC)c(NC(=O)Cn2cnc3c2c(=O)n(C)c(=O)n3C)c1	-9.2	3.3	0.0	0.271	-0.69	0.336
CCn1c(=O)n(CC(=O)NCc2ccco2)c(=O)c2ccccc21	-13.3	-7.4	26.7	-0.035	0.15	/
O=C(NN1CCOCC1)c1ccc(S(=O)(=O)N2CCCCC2)cc1	1.4	-1.0	5.9	-0.566	0.25	0.296
CC(C)(C)C1CCC(OCC(O)CN2CCN(Cc3ccccc3)CC2)CC1 (centres undefined)	-28.0	91.4*	/	/	-0.67	-0.0548
CCn1c(COc2ccccc2)nnc1SCC(=O)c1cccc([N+](=O)[O-])c1	7.0	91.4*	/	/	-0.23	/
C#CC(CC)(CC)NC(=O)/C=C/C(=O)O	/	/	/	/	0.87	0.925
CCOC(=O)Cc1csc(NC(=S)NC(=O)C(C)(C)C)n1	5.3	-4.2	-26.5	-0.0828	0.74	15.5*
